High-throughput results from PubChem BioAssay.
PfG6PD inh: PfG6PD (Plasmodium falciparum) enzyme inhibition. PfGluPho enzyme, NADPH resazurin-diaphorase fluorescence. inhibition, % at 20 µM. 350,000 tested, 0.78% active;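 active = inhibition reaching at least a set limit at 20 µM in the primary screen, cut at about 59% in these data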;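 also: 0% = DMSO wells with substrate and 100% = DMSO wells lacking glucose-6-phosphate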
Cardio protect: myocardial damage modulation in H9c2 cells. H9c2 cardiomyocytes, H2O2 injury protection, ATPLite, 2 h. protection from H2O2 cell death, % at 20 µM. 360,000 tested, 0.63% active;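 active = compounds giving at least 50% protection of heart cells from peroxide-induced death in the single-dose screen, raw or plate-pattern-corrected value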;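 also: 0% = DMSO wells with peroxide and 100% = DMSO wells without peroxide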
ALR H2O2 inh: inhibitors of human sulfhydryl oxidase ALR; purified ALR, DTT oxidation, H2O2 HRP-luminol luminescence; inhibition, % (concentration not given with the values); 290,000 tested, 3.8% active; AID 485317;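 active = mean replicate inhibition above about 79%, with every replicate also reaching it, limit read from the data; inconclusive = only one of the two criteria met; inactive = mean below limit and not every replicate reaching it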
Target sequence (P55789 whole entry, looked up): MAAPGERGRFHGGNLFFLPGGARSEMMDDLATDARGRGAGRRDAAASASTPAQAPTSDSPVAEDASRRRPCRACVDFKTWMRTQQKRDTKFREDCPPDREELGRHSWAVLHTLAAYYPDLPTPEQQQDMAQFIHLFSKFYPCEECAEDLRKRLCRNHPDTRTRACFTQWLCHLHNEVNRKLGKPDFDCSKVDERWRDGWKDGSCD
PHOSPHO1 block: inhibitors of human PHOSPHO1 phosphatase; recombinant PHOSPHO1, absorbance phosphatase assay; inhibition, % at 13.3 µM; 290,000 tested, 1.1% active; AID 1565; in the data active = inhibition above about 60%
Target sequence (Q8TCT1 whole entry, looked up): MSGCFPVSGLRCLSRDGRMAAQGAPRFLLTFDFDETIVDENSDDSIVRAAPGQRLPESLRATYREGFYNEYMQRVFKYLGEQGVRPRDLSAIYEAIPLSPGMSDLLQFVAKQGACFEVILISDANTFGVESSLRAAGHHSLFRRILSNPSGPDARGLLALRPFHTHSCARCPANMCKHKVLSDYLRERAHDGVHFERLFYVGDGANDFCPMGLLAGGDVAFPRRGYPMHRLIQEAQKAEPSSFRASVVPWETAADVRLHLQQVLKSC
M18AAP inhibitor: blocks P. falciparum M18 aspartyl aminopeptidase. AID 1822. 290,000 tested, 1.2% active. recombinant PfM18AAP, H-Glu-NHMec fluorogenic cleavage. inhibition, % at 7.35 µM;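 active = inhibition above the campaign mean inhibition over all tested compounds plus 3 SD, cut at about 28% in these data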;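 also: 0% = plate median of test compound wells and 100% = 2 mM ZnCl2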
* hit, by the source's call; ? = inconclusive; . = no result given. The list is not random: actives were taken first. Their share in the collection is about 5.6%.

SMILES	PfG6PD inh	Cardio protect	ALR H2O2 inh	PHOSPHO1 block	M18AAP inhibitor
O=C(CSc1ncn[nH]1)Nc1ccc(OCc2ccccc2)cc1	-15	-6	-5	29	9
Cc1cc(C)n(-c2ccc(S(=O)(=O)N3CCOCC3)cc2[N+](=O)[O-])n1	-3	-4	-11	2	1
O=S(=O)(c1ccccc1)N1CCNc2ccccc21	23	-7	.	.	.
Cc1sc(/N=C/c2c(O)ccc3ccccc23)c(C#N)c1C	.	.	-11	43	10
C=CCC1(CC=C)CCCN1C(=O)c1cc(COc2cncc(Cl)c2)on1	.	-14	-13	66*	8
C=CS(=O)(=O)N(Cc1ccccc1Br)[C@H](CO)CC(C)C	-4	-4	.	.	.
COc1ccccc1-c1csc(C(C)(NC(C)=O)c2ccccc2)n1 (configuration not stated)	.	6	.	.	.
COc1cccc(NC(=O)CN(C)C(=O)C(CCSC)NC(=O)c2ccco2)c1 (configuration not stated)	-5	5	.	.	.
Cc1ccc(NC(=O)c2ccc(=O)[nH]n2)cc1S(=O)(=O)Nc1ccc(SC(F)F)cc1	-11	-19	99*	.	.
Clc1cnc(N/N=C/c2ccncc2)c(Cl)c1	2	-2	5	43	10
O=C(CSC1CC(=O)N(CCc2ccccc2)C1=O)Nc1cccc(Cl)c1 (configuration not stated)	25	-2	99*	18	-2
COc1ccc(N2CCN(Cc3nc4ccccc4n3C)CC2)cc1	-17	-8	89*	-12	3
COc1cc(/C=N/NC(=S)NC2CC3CCC2C3)ccc1O (configuration not stated)	19	0	99*	20	11
Cc1cccc(NC(=O)c2nc[nH]c2C(=O)NCCCCNC(=O)c2[nH]cnc2C(=O)Nc2cccc(C)c2)c1	14	56*	3	.	.
COc1cc(NC(=O)CN2c3ccccc3CC2C)cc(OC)c1OC (configuration not stated)	-19	5	97*	6	-1
O=C(Nc1ccccc1F)Nc1ccccc1F	-8	-12	9	47	0
O=C(NCc1ccccn1)C1CCC(CNS(=O)(=O)c2cccc3nsnc23)CC1 (configuration not stated)	-12	-2	-4	63*	5
Cc1nnc(SCC(=O)Nc2nc(C(C)(C)C)cs2)s1	24	-3	.	-5	-5
O=C(O)CCn1c(SCCOc2ccccc2F)nc2ccccc21	-2	-5	-1	30	4
O=C(NC1CCCCC1)Oc1cc2oc(=O)sc2cc1Br	24	-8	71	22	31*
COc1ccc(C(=O)NC2CCCc3c2cnn3-c2cccc(C)c2C)o1 (configuration not stated)	7	-14	47	64*	5
O=c1[nH]c2sc3c(c2c(=O)n1Cc1ccccc1)CCC3	4	2	56	2	1
CCCNC(=O)c1csc(Nc2cccc3ccccc23)n1	2	-8	-46	29	5
O=c1[nH]c2ccc(NC(=S)Nc3ccc(F)cc3)cc2[nH]1	11	4	90*	-29	9
CC1CCc2c(sc3ncnc(SCC(=O)Nc4ccc(C(=O)O)cc4)c23)C1 (configuration not stated)	-48	6	22	55	2
SMILES	PfG6PD inh	Cardio protect	ALR H2O2 inh	PHOSPHO1 block	M18AAP inhibitor
CCOC(=O)C1C(=O)NC(c2ccccc2)=NC1c1ccc(F)cc1 (configuration not stated)	-6	2	98*	40	-15
C[C@@H]1CN([C@H](C)CO)S(=O)(=O)c2ccc(C#Cc3ccccc3)cc2O[C@H]1CN(C)C(=O)Nc1ccc2c(c1)OCO2	23	20	.	.	.
CCCCNC(=O)c1onc(CSc2ccc(OC)cc2)c1C(=O)O	16	3	?	98*	3
CCN(CC)CCCn1c2c(c(SCC(=O)Nc3ccccc3Cl)nc1=O)CCC2	1	5	98*	.	.
Cc1ccc(OCCC(=O)OCC(=O)N2CCN(S(=O)(=O)c3ccc(C)cc3)CC2)cc1	2	-8	-1	.	.
CCOc1cc(/C=C(/C#N)c2nc3ccccc3[nH]2)ccc1Oc1ccc([N+](=O)[O-])cn1	-8	-11	-2	-31	2
Cc1ccc(/C(O)=C2\C(=O)C(=O)N(C)C2c2ccc(Br)cc2)cc1 (configuration not stated)	-23	2	5	39	4
CC(C)CNC(=O)C(=O)NNC(=O)c1ccco1	-2	2	-2	24	9
O=C(CN1CCCCC1)Nc1ccc(N2CCCCCC2)cc1	14	13	99*	37	10
O=C(NC1CC1)c1sccc1-n1cccc1	12	-2	100*	-4	-2
COc1cc(/C=N/Nc2ccccc2)ccc1O	21	0	99*	1	19
CN(C)c1ncnc2c1ncn2C1CCCO1 (configuration not stated)	-4	3	.	.	.
CCCC[C@@H]1CCCO[C@@](C(=O)NCc2ccc(C)o2)(C(F)(F)F)C1	11	8	90*	.	.
COc1ccc(N2CCN(C(CNC(=O)CC(C)(C)C)c3ccc4c(c3)OCO4)CC2)cc1 (configuration not stated)	7	-1	82*	-6	3
Cc1ccc(F)cc1NC(=O)CSCc1nc2sc(C)c(C)c2c(=O)[nH]1	25	14	97*	.	.
NC(=S)Nc1cc(Cl)ccc1Cl	3	-1	-3	-10	-9
CCOC(=O)c1c(C)[nH]c(C)c1S(=O)(=O)N1CCN(C(=O)c2ccco2)CC1	-7	6	-11	33	0
CCOc1ccccc1/C=N/Nc1ccnc(=O)[nH]1	13	1	-6	6	-13
Oc1ccc(N=Nc2cccc(Cl)c2)cc1C=Nc1ccc(N2CCOCC2)cc1	8	66*	.	6	4
O=C(COc1ccc(OCc2ccccc2)cc1)NN=C1CCCC1	-18	0	.	0	0
COc1cc(OC)cc(C(=O)Nc2ccc(-c3nc4ccccc4o3)cc2)c1	4	120*	-8	5	-8
COc1ccc(N2CCN(C(=O)CSc3nnc(-c4cccnc4)n3-c3ccccc3)CC2)cc1	19	2	94*	27	-5
CSc1ccc(OC2(C)CCN(Cc3ccc(-c4ccccn4)cc3)C2)cc1 (configuration not stated)	.	-14	.	.	.
CN(C)C(=C(C#N)C#N)N1CCN(c2ccc(Cl)cc2)CC1	-15	3	39	33	-4
COc1ccccc1CN1CCC(n2nccc2NC(=O)CCOc2ccccc2)CC1	17	3	-3	75*	1
CCOc1ccc(Cl)cc1-c1cc(C(=O)Nc2ccc(C(C)C)cc2)[nH]n1	.	-10	.	.	.
CC(=O)Nc1cccc(C(=O)NN2C(=O)NC3(CCC(C)CC3)C2=O)c1 (configuration not stated)	-11	1	.	.	.
O=C(CN1CCc2cc3c(cc2C1)OCCCO3)Nc1cccc(Br)c1	14	-4	1	44	6
CSc1nncc(/C(C)=N\Nc2cccc(C)c2)n1	3	-5	16	-26	7
